Measurements reported in PMC7819943, “Rice protein-binding microarrays: a tool to detect cis-acting elements near promoter regions in rice”.
Whole data set: some 39,000 sequences, median “fluorescence intensity (a.u.)” near 4,300, cut for the highest 2% near 39,000. Only a selection was taken, and the highest values are over-represented in it overall.

target: T1, OsSMF1 (Oryza sativa, UniProt Q6ZLB0 1-436); experiment: protein-binding microarray (RPBM); PBS, 2% BSA, 51.3 ng/ul salmon testes DNA, 50 uM zinc acetate, 200 nM TF, 25 C, 1 h; high values mean tight binding; details: protein: recombinant; tags: N-terminal polyhistidine and DsRed monomer fusion (pET32a); chain copies: 2; label: CyDye5-dUTP incorporated in the synthesized complementary strand; 3' TTTTT single-stranded linker to array surface; dsDNA, one strand shown
T1 sequence: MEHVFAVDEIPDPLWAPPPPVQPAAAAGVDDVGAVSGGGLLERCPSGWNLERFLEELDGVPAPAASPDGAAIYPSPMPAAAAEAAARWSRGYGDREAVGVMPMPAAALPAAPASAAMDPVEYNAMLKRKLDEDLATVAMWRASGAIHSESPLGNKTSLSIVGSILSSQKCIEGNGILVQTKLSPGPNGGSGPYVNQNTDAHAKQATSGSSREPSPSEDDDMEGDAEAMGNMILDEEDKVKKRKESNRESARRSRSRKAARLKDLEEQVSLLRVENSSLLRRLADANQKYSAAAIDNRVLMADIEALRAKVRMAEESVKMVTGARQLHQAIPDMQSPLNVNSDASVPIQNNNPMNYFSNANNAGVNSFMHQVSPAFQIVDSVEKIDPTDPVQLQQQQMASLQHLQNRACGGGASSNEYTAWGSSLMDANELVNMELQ
How it was run: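 Transcription factors were each fused at the N-terminus to a polyhistidine tag plus DsRed and expressed in E. coli BL21-CodonPlus before Ni–NTA purification. Binding to a double-stranded custom Agilent array was carried out with 200 nM protein at 25 °C for 1 h in PBS, 2% BSA, salmon testes DNA and 50 µM zinc acetate. The binding signal is per-feature fluorescence intensity, in arbitrary units, on an Axon 4000B scanner.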

**Q.** For “GAGTTGTGACTGTGAGGCACACCAATGGCGGCCCATGGATCGGAGTCACCTAGTGCAG”, which binding signal is on record?
**A.** 3740 fluorescence intensity (a.u.)

**Q.** With “ACATCATCGGCTACGTCAGGTCCAGCGCCGCCGCCAAGGCCGGAGTCACCTAGTGCAG” as the sequence, how does the binding signal read?
**A.** 6640 fluorescence intensity (a.u.)

**Q.** With “AGTCCAAGAGCGTGACGCATGTTCGGTACCACGCGCACAACGGAGTCACCTAGTGCAG” as the sequence, how does the binding signal read?
**A.** 4740 fluorescence intensity (a.u.)

**Q.** How did the binding signal turn out when “ACTTTCACAAAACTATACACATATCACTTTTCAATAAATACGGAGTCACCTAGTGCAG” was run?
**A.** 19900 fluorescence intensity (a.u.)

**Q.** Which binding signal does the source give for “TCCGTATGAAATAGTGTCTCCGTCAGATTGGGGAAGCGGGCGGAGTCACCTAGTGCAG” here?
**A.** 3200 fluorescence intensity (a.u.)

**Q.** Which binding signal does the source give for “AACAGCTCAATTAATTAATCGCCCACACCGAAGCGCGCACCGGAGTCACCTAGTGCAG” here?
**A.** 39800 fluorescence intensity (a.u.)

**Q.** How did the binding signal turn out when “TCAAGGACCTCGTCATCCTCTCAGGTAACACACTTTCCCTCGGAGTCACCTAGTGCAG” was run?
**A.** 3780 fluorescence intensity (a.u.)

**Q.** For “GCCGCCGCTGTCGCCATCCACGCTCCGAGCGCCACTGCCACGGAGTCACCTAGTGCAG”, which binding signal is on record?
**A.** 3490 fluorescence intensity (a.u.)

**Q.** “ATCCCCGGTCATCTCGCCTCGTCTCGTCCCGTCCCTGCGCCGGAGTCACCTAGTGCAG” was tested. Which binding signal did it give?
**A.** 3460 fluorescence intensity (a.u.)

**Q.** With “AATCATCCGCCCCAGGCCCCAGCCACGTCGTCCAGATCGCCGGAGTCACCTAGTGCAG” as the sequence, how does the binding signal read?
**A.** 6410 fluorescence intensity (a.u.)

**Q.** For “AGTGCATGCGTGTGCGCCTGCCTGCTTACTTCCATCTCGACGGAGTCACCTAGTGCAG”, which binding signal is on record?
**A.** 7880 fluorescence intensity (a.u.)

**Q.** Which binding signal does the source give for “ACAGGAATATCTCTTCGAGGGATTAAAATTCACTCCCACTCGGAGTCACCTAGTGCAG” here?
**A.** 50800 fluorescence intensity (a.u.)

**Q.** For “GATTTCTTTCTGCCGTCATCTTCGAATATCCATGACTCGCCGGAGTCACCTAGTGCAG”, which binding signal is on record?
**A.** 3840 fluorescence intensity (a.u.)

**Q.** “ATCCTCAACTCAATCCCGACGAAATCCCCTTCGATTTGAGCGGAGTCACCTAGTGCAG” was tested. Which binding signal did it give?
**A.** 3290 fluorescence intensity (a.u.)

**Q.** Which binding signal does the source give for “TGTGGTGGCTGAGTCATCGTGGGATCCACGTGGGCCCCACCGGAGTCACCTAGTGCAG” here?
**A.** 24700 fluorescence intensity (a.u.)

**Q.** How did the binding signal turn out when “TTATACATGCTCACGTGGCTATGTCATTGCCCTGGGTGGGCGGAGTCACCTAGTGCAG” was run?
**A.** 12000 fluorescence intensity (a.u.)

**Q.** How did the binding signal turn out when “ATAATATAAAACGGATGGATCACATGCTATGAACCTATGACGGAGTCACCTAGTGCAG” was run?
**A.** 51200 fluorescence intensity (a.u.)

**Q.** Which binding signal does the source give for “GAAGGCGGCGGGGTGGCGAAGTGGCGAGGAGGAGACGGGGCGGAGTCACCTAGTGCAG” here?
**A.** 4910 fluorescence intensity (a.u.)

**Q.** Which binding signal does the source give for “ATTTATATTTTAAAATATACTTTTATATGACACTAATTTTCGGAGTCACCTAGTGCAG” here?
**A.** 3170 fluorescence intensity (a.u.)

**Q.** Which binding signal does the source give for “ATAAATTTGGACGCATCCCAAAATTCGGCAAACATATGACCGGAGTCACCTAGTGCAG” here?
**A.** 39200 fluorescence intensity (a.u.)

**Q.** Which binding signal does the source give for “CATGTCGACATGTTCACAAGCGGTACCAAGAGTCAAGACACGGAGTCACCTAGTGCAG” here?
**A.** 45800 fluorescence intensity (a.u.)

**Q.** For “GAATTTACTTTAGCGGAGATTGAGCACTTTGTGGACCCAGCGGAGTCACCTAGTGCAG”, which binding signal is on record?
**A.** 52400 fluorescence intensity (a.u.)

**Q.** Which binding signal does the source give for “GCCCACAAGCGCTCGGCTCGAAACGCCACGTCACCACGCTCGGAGTCACCTAGTGCAG” here?
**A.** 43800 fluorescence intensity (a.u.)

**Q.** Which binding signal does the source give for “TGCACACCCAGGTTGAAGACGACAATGACGAGCTCGGGCGCGGAGTCACCTAGTGCAG” here?
**A.** 3330 fluorescence intensity (a.u.)

**Q.** For “TACTATTAGGTATGTGGTATCCATAACCCTGACACATACCCGGAGTCACCTAGTGCAG”, which binding signal is on record?
**A.** 3600 fluorescence intensity (a.u.)

**Q.** For “ATCTTCTTCTTCATCGCTGTGCAGCTACACACTCTCACTGCGGAGTCACCTAGTGCAG”, which binding signal is on record?
**A.** 3180 fluorescence intensity (a.u.)

**Q.** Which binding signal does the source give for “CCCACGTGGGTCCCACGCTGACTCAGCCGCCACGTAGATCCGGAGTCACCTAGTGCAG” here?
**A.** 25400 fluorescence intensity (a.u.)

**Q.** “GTCACCGAAGGCGATTAAGGGACAAGCTATAGCTGATTTTCGGAGTCACCTAGTGCAG” was tested. Which binding signal did it give?
**A.** 46100 fluorescence intensity (a.u.)

**Q.** With “ACTTGTCACTTGGTTCACACTAAGAGCACTTGACATATCTCGGAGTCACCTAGTGCAG” as the sequence, how does the binding signal read?
**A.** 17900 fluorescence intensity (a.u.)

**Q.** How did the binding signal turn out when “TCAGAGAGCTGACAGCGTGTTCAGGCCGTTCGATTTTGGTCGGAGTCACCTAGTGCAG” was run?
**A.** 5030 fluorescence intensity (a.u.)

**Q.** How did the binding signal turn out when “TTTCTTAACTCGACACGCAATGTATTGTTATTTACGATTCCGGAGTCACCTAGTGCAG” was run?
**A.** 3740 fluorescence intensity (a.u.)

**Q.** “AGAAAATGTGGAATGACGCAAATGCCCTTCTGCCTCCTCGCGGAGTCACCTAGTGCAG” was tested. Which binding signal did it give?
**A.** 5440 fluorescence intensity (a.u.)

**Q.** Which binding signal does the source give for “TGGAGCTAGTCAAGTAGACAGATCATACTATTCCCCAATTCGGAGTCACCTAGTGCAG” here?
**A.** 4150 fluorescence intensity (a.u.)

**Q.** Which binding signal does the source give for “AGAAATCAACTTCAAACCTTTATTCTCAACATCAGGAGATCGGAGTCACCTAGTGCAG” here?
**A.** 26000 fluorescence intensity (a.u.)

**Q.** Which binding signal does the source give for “GTAAAGCCTCGATATATCGATCGATTCCAGCTGTGGCACCCGGAGTCACCTAGTGCAG” here?
**A.** 3620 fluorescence intensity (a.u.)

**Q.** For “CGTCGTGCCTACGGGCCGTTCGCGTGTCGTGTCGGCCCAACGGAGTCACCTAGTGCAG”, which binding signal is on record?
**A.** 3850 fluorescence intensity (a.u.)

**Q.** For “AAAATCATACGAACGGAAAAGCAAAAGATAGAAGCCAAAACGGAGTCACCTAGTGCAG”, which binding signal is on record?
**A.** 16500 fluorescence intensity (a.u.)

**Q.** With “GAAAATAAGGGAGTTTTCTGCAAAATTTGATGAATGGAAGCGGAGTCACCTAGTGCAG” as the sequence, how does the binding signal read?
**A.** 3230 fluorescence intensity (a.u.)

**Q.** “TTATTAGCAACCACCGTCACATATAAATTAATATGTGCCGCGGAGTCACCTAGTGCAG” was tested. Which binding signal did it give?
**A.** 3710 fluorescence intensity (a.u.)

**Q.** For “CCAGGTCAACATTGCCACGTGTGCGGCCACGTCAGCGAAACGGAGTCACCTAGTGCAG”, which binding signal is on record?
**A.** 33400 fluorescence intensity (a.u.)

**Q.** Which binding signal does the source give for “CCCCAATCCTCGCATGCCAACTCACCTGTGTTGCTTTTGCCGGAGTCACCTAGTGCAG” here?
**A.** 7550 fluorescence intensity (a.u.)

**Q.** Which binding signal does the source give for “ATGCAGCCACACGGATGTTGGACGTCATTGTCTATAGTGTCGGAGTCACCTAGTGCAG” here?
**A.** 4580 fluorescence intensity (a.u.)
